Screens (PubChem)
Shown are actives, neighbours in structure and some others; about 1.7% of the full set was active somewhere.
GLP-1R agonist = qHTS of GLP-1 Receptor Agonists; actives 0.007% (n = 380,000); Glucagon-like peptide 1 receptor (Homo sapiens), P43220; HEK293 GLP-1R CRE-luciferase, luminescence, 4-6 h; cells express a hypersensitive GLP-1R form; AID 624172, 2012; Potency, µM (top dose mostly 45.6 µM), without a hit: at the highest dose activation, actives largely listed as activators; further: % of control where 0% means no effect
Target sequence (P43220 whole entry, looked up): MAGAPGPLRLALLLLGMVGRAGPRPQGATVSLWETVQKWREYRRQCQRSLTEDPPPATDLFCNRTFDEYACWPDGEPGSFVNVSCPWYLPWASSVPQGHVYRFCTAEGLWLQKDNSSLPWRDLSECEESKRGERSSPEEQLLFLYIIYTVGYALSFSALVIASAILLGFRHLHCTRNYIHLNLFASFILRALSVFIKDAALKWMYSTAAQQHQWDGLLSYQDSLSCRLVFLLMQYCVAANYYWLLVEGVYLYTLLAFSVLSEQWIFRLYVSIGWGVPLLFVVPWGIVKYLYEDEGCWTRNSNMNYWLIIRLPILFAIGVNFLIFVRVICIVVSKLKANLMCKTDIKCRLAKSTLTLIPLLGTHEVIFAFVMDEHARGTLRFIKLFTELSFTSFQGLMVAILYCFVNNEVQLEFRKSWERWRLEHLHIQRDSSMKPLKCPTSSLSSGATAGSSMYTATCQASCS
PTHR1 agonist = qHTS for PTHR1 Agonists: Primary Screen. Potency, µM (doses to about 115 µM), inactives show at the top dose activation, hits mostly activators. actives 0.075% (n = 410,000). Parathyroid hormone/parathyroid hormone-related peptide receptor (Homo sapiens), Q03431. HEK293 GP2 PTHR1 cells, GloSensor cAMP luminescence, 1 h; further: nearly all actives have a fitted effect of over 55% in size
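HEK-293-derived GP2 cells expressing PTHR1 and a GloSensor cAMP reporter, 3,000/well, plated overnight, given luciferin plus IBMX (each 0.5 mM as added) for 1 h at 37 °C, then compound for 1 h at 37 °C. Luminescence was read after 15 min at room temperature.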
HEK293 tox = qHTS of GLP-1 Receptor Inverse Agonists: Cytotox Screen. HEK293 cAMP-luciferase reporter cells, luminescence, 24 h. Potency, µM (top dose mostly 38.3 µM), inactives show at the highest dose activity change, negative = inhibition, most hits filed as inhibitors. actives 0.13% (n = 410,000);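 further: loss of luciferase light is scored as toxicity; on the % scale 0 is the no-effect control and ±100 the full control effect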
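To flag toxic compounds, the library was rerun on cells for 24 hr at 37 deg C and 5% CO2. Viability-linked luminescence was captured 12 min after adding luciferase detection reagent.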
GLP-1R inv ag = qHTS of GLP-1 Receptor Inverse Agonists (Inhibition Mode) | HEK293 GLP-1R CRE-luciferase, luminescence, 24 h; GLP-1R form is constitutively active | Potency, µM (series often up to 38.3 µM), for the others: top-dose activity change, negative = inhibition, most hits filed as inhibitors | actives 1.6% (n = 410,000) | AID 624417, 2012; further: on the % scale 0 is the no-effect control and ±100 the full control effect; nearly all actives have a fitted effect of over 55% in size
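Inverse agonists were sought by their lowering of basal cAMP reporter luciferase output in HEK293 cells stably carrying constitutively active human GLP-1R, after 24 h compound treatment.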
RGS4 inhibitor = Inhibitors of Regulator of G Protein Signaling (RGS) 4: qHTS | Regulator of G-protein signaling 4 (Homo sapiens), P49798 | Transcreener GDP fluorescence polarization, RGS4-accelerated GTP hydrolysis | Potency, µM (titrated, usually from 114 µM), without a hit: at the top dose activity change, negative = inhibition, actives largely listed as inhibitors | actives 0.039% (n = 390,000); further: on the % scale 0 is the no-effect control and ±100 the full control effect; nearly all actives have a fitted effect of over 75% in size
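MLSMR compounds (23 nl, pin-transferred) preincubated 10 min at room temperature with a 500nM (2x) first reagent, then RGS4 at 900nM (2x) plus Transcreener GDP mix added; fluorescence polarization (620/688 nm) read before and after 90 min at 30 °C.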
The depositor's hits bear a star. The call rests on the fitted dose curve; in most records, active means well fitted curve in the direction sought with a large enough effect; inconclusive means small, poorly fitted or top-dose-only effect, or another doubt; inactive means no such curve, though single readings can be large; an effect the other way counts as inactive or inconclusive. Potency means the concentration at half of the fitted maximal effect.

Results for CCCn1c(N2CCN(Cc3ccc(Cl)cc3)CC2)nc2ccccc21 ?
GLP-1R agonist: -6%; PTHR1 agonist: -36%; HEK293 tox: inconclusive; GLP-1R inv ag: 11µM*; RGS4 inhibitor: 2%

What do the screens show for `CN1OC[C@@H]2C(=O)N3CCc4c([nH]c5ccccc45)[C@@H]3C[C@@H]21`?
GLP-1R agonist: -3%; PTHR1 agonist: -8%; HEK293 tox: 58%; GLP-1R inv ag: 13%

What do the screens show for `O=C(NCC(=O)N1CCC(Cc2ccccc2)CC1)c1ccccc1F`?
GLP-1R agonist: 5%; PTHR1 agonist: -37%; HEK293 tox: 3%; GLP-1R inv ag: inconclusive

How did COc1cc([N+](=O)[O-])ccc1NC(=O)N1CCC2(CC1)Nc1cc(F)ccc1-n1cccc12 do in these assays?
PTHR1 agonist: -19%; HEK293 tox: -21%; GLP-1R inv ag: 11µM*; RGS4 inhibitor: -32%

How did O=C(N/N=C/c1cc([N+](=O)[O-])ccc1N1CCCCCC1)c1ccccn1 do in these assays?
GLP-1R agonist: 4%; PTHR1 agonist: -4%; HEK293 tox: -16%; GLP-1R inv ag: -28%; RGS4 inhibitor: -23%

Results for C/C(=N\NC(=S)NCc1ccccc1)c1cccc(Br)c1 ?
GLP-1R agonist: 27%; PTHR1 agonist: -1%; HEK293 tox: inconclusive; GLP-1R inv ag: 8.9µM*; RGS4 inhibitor: -43%

How did Cc1cccn2c(=O)c3cc(C(=O)Nc4ccc(Cl)c(Cl)c4)sc3nc12 do in these assays?
PTHR1 agonist: -19%; HEK293 tox: -3%; GLP-1R inv ag: 3%; RGS4 inhibitor: 11%

How did Cc1ccn2c(Nc3ccc4c(c3)OCO4)c(-c3ccco3)nc2c1 do in these assays?
PTHR1 agonist: -28%; HEK293 tox: -8%; GLP-1R inv ag: 9%; RGS4 inhibitor: 3%

Results for CCN(Cc1nc(-c2ccccc2)no1)C(=O)COc1cccc(OC)c1 ?
GLP-1R agonist: 14%; PTHR1 agonist: -15%; HEK293 tox: 14%; GLP-1R inv ag: 1.8µM*; RGS4 inhibitor: 2%

How did CSc1ccccc1NC(=O)C1(C)CCN1C(=O)CCC1CCCC1 (stereo not given) do in these assays?
GLP-1R agonist: 12%; PTHR1 agonist: inactive; HEK293 tox: 2%; GLP-1R inv ag: inconclusive

How did CSc1ccc(Cl)c(C(=O)N2CCN(c3ncccn3)CC2)c1 do in these assays?
GLP-1R agonist: 9%; PTHR1 agonist: inactive; HEK293 tox: -24%; GLP-1R inv ag: 10%; RGS4 inhibitor: 8%

Results for O=C(Nc1cccc(Cl)c1)Nc1cccc(C(=O)O)c1 ?
GLP-1R agonist: -4%; PTHR1 agonist: -30%; HEK293 tox: -6%; GLP-1R inv ag: inconclusive; RGS4 inhibitor: 2%

What do the screens show for `C[C@H](NC(=O)c1nc[nH]c1C(=O)N[C@@H](CCCCNC(=O)OC(C)(C)C)C(=O)OC(C)(C)C)C(=O)OC(C)(C)C`?
GLP-1R agonist: -5%; PTHR1 agonist: inactive; HEK293 tox: -11%; GLP-1R inv ag: 10µM*; RGS4 inhibitor: 0%

What do the screens show for `O=C(C[C@H]1C[C@H](C(=O)N2CCCCC2)[C@@]2(CCc3ccccc3)c3[nH]c4cc(-c5ccco5)ccc4c3CCN2C1=O)NCc1ccco1`?
GLP-1R agonist: -2%; PTHR1 agonist: -10%; HEK293 tox: -7%; GLP-1R inv ag: 8.9µM*; RGS4 inhibitor: inconclusive

How did Cc1ccc(NC(=S)NCc2ccc3[nH]c4c(c3c2)CCCC4)cc1 do in these assays?
GLP-1R agonist: 11%; PTHR1 agonist: -18%; HEK293 tox: inconclusive; GLP-1R inv ag: 13µM*; RGS4 inhibitor: -12%

What do the screens show for `COc1ccc(/C=N/NC(=O)c2cc(C)oc2C)cc1OCc1ccccc1`?
GLP-1R agonist: 14%; PTHR1 agonist: -30%; HEK293 tox: 7%; GLP-1R inv ag: inconclusive; RGS4 inhibitor: -5%

What do the screens show for `COc1ccc(C2=Nc3ccccc3NC(c3cccs3)=N2)cc1`?
PTHR1 agonist: inactive; HEK293 tox: 17%; GLP-1R inv ag: inconclusive; RGS4 inhibitor: -27%
